These results are taken from PubChem BioAssay AID652105 (National Center for Advancing Translational Sciences (NCATS), 2013).

Each structure is given as a SMILES string. About 4,100 (1.2%) of roughly 330,000 compounds were called active. Not shown: some 2% with an inconclusive outcome. The calls were made as follows: active = max response of -50% or lower; inconclusive = between -30% and -50%; inactive = -30% or higher. The full list was thinned out, with actives kept by preference.
% is scaled to controls: 0 for no effect and ±100 for the full control effect.

The assay deals with Phosphatidylinositol 5-phosphate 4-kinase type-2 alpha (Homo sapiens) (UniProt P48426). Kind of assay: qHTS for Inhibitors of phosphatidylinositol 5-phosphate 4-kinase (PI5P4K). Also: value at the top dose of about 77 µM. As to conditions: PI5P4Kalpha enzyme, ADP-Glo luminescence, 60 min; active compounds read low. In short, it runs like this: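 Quantitative HTS of the MLSMR library against PI5P4Kalpha with substrate. ATP added last at 5 microM final; room temperature, 60 minutes. Remaining ATP depleted, ADP converted and read as luminescence.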
Chain of Phosphatidylinositol 5-phosphate 4-kinase type-2 alpha (Homo sapiens) (P48426 whole entry, looked up): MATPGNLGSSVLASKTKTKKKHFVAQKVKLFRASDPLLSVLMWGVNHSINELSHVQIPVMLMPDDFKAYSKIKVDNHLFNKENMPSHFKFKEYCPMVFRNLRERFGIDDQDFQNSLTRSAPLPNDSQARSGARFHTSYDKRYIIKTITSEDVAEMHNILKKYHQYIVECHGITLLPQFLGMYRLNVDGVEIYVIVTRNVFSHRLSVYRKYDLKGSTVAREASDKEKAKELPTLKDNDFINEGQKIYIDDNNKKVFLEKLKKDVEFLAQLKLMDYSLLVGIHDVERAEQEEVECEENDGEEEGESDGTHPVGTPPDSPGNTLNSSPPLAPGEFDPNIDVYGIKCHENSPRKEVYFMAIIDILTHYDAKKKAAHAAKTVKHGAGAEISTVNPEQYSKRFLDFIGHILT
For `CC(Sc1nnnn1C)C(=O)NC(=O)NC1CCCCC1` (configuration not stated), the max response is -0.0816% (inactive). For `COC(=O)c1c(C)c(C)nc(N)c1C#N` the value was 1.33% (inactive).

Take `CCCCCc1c(Cc2ccccc2)ncn1CCc1ccccc1OC`: the max response is -4.89% (inactive). For `C=CCC[C@@H](CCCCC)OC(=O)/C=C/[C@@H](O)[C@H](O)C[C@H](O)CC=C` the value was 17.3% (inactive).

Consider `CC(C)(C)OC(=O)N1CCN(C(=O)c2[nH]c(C(F)(F)F)nc2-c2ccccc2)CC1`, for which the max response was 6.39% (inactive). For `O=c1oc2cc(O)ccc2cc1-c1ccc(F)cc1` the value was -58.1% (active); for `CC(=O)c1ccc(Nc2nc(C(N)c3ccccc3Cl)cs2)cc1` (configuration not stated), 1.57% (inactive); for `CC(C)C[C@@H]1Cc2[nH][nH]c(=O)c2[C@H](CCc2ccccc2)O1`, 19.9% (inactive).

Consider `C[C@H]1CN([C@@H](C)CO)C(=O)c2cc(Br)cnc2O[C@H]1CN(C)S(=O)(=O)c1cccs1`, for which the max response was 6.03% (inactive). The same measure for `COCCNC(=O)C1C(=O)Nc2ccccc2C(=O)N1c1ccc2c(c1)OCCO2` (configuration not stated): 7.16% (inactive); for `Cc1cc(O)c(Sc2ccccc2)c(=O)o1`: 5.88% (inactive). The same measure for `Cc1ccccc1Nc1nnc(SCC(=O)c2cc3ccccc3o2)s1`: -19.3% (inactive); for `COC(=O)C1=C(C(=O)OC)C(c2cc([N+](=O)[O-])ccc2O)c2sc(=O)[nH]c2S1` (configuration not stated): -81% (active). The same measure for `COc1ccc(NC(=O)c2cc(-c3cc(OC)c(OC)c(OC)c3)nc3ccccc23)c(OC)c1`: 2.36% (inactive). With `CCOc1ccc(-n2c(O)c(/C=N/c3ccnn3Cc3ccncc3)c3ccccc3c2=O)cc1`, the max response is 1.64% (inactive).

Turning to `CCS(=O)(=O)C1=NSC2=NC(=O)/C(=C\c3ccc(OS(=O)(=O)c4ccccc4)cc3)C(=N)N21`, the max response was -73.6% (active). The same measure for `CCOC(=O)C1C(C)C(C(C)(C)C)N(S(=O)(=O)c2ccc(C)cc2)C1c1ccccc1` (configuration not stated): 6.25% (inactive). For `CC(C)(C)C1C/C(=C/c2ccco2)C(=O)/C(=C/c2ccco2)C1` (configuration not stated) the value was -12.4% (inactive); for `CCOC(=O)c1ccn(S(=O)(=O)c2ccc(C)cc2)c1-c1ccccc1`, 12.7% (inactive). For `S=c1[nH]nc(-c2cc(-c3ccccc3)n[nH]2)n1/N=C/c1c2ccccc2cc2ccccc12` the value was -58.9% (active). In the case of `CC[C@@H]1Cc2cc(O)ccc2C2=C1c1ccc(O)cc1C[C@H]2CC`, the max response was -54.7% (active). For `CCCOc1ccc(F)cc1-c1cc(C(=O)NCc2ccc(F)cc2)[nH]n1` the value was 3.63% (inactive). The same measure for `CC(C)N=C1CCCC1C(=S)SSC(=S)C1CCCC1=NC(C)C` (configuration not stated): -54.3% (active); for `S=c1[nH]nc2c3c4c(sc3ncn12)CCCC4`: -58.2% (active). With `CC(C)Cc1ccc(-c2cc3nc(NCc4cccc(Cl)c4)ccn3n2)cc1`, the max response was 47.1% (inactive).

For `Cc1ccc(C2=N/C(=C\c3ccc(OS(=O)(=O)c4ccc(C)cc4)cc3)C(=O)O2)cc1`, the max response is -1.18% (inactive).

`Nn1c(SCC(=O)Nc2nccs2)nnc1-c1ccco1`: the max response is -11.2% (inactive). For the compound `Cc1cccc(N2CCN(c3ccc(NC(=O)/C=C\C(=O)O)cc3)CC2)c1`, the max response was -9.89% (inactive). The same measure for `O=c1[nH]c(/C=C/c2cccc(Br)c2)nc2ccccc12`: -0.363% (inactive). Turning to `CCc1cc(-c2nnn(CCC3COCCO3)c2CC)ccc1-c1cn(Cc2ccc3ccccc3c2)nn1` (configuration not stated), the max response was 10.5% (inactive). For the compound `Cc1cc(NC(=O)COc2ccc([N+](=O)[O-])cc2)no1`, the max response is -7.69% (inactive). The same measure for `O=C(Cn1cnc2c(OCc3ccccc3)ncnc21)NCc1nc2ccccc2[nH]1`: -52.2% (active); for `CCOC(=O)C=Cc1ccc(C(=O)OCC)[nH]1`: 2.97% (inactive); for `CCOC(=O)[C@H]1Nc2ccc(Cl)cc2[C@@H]2[C@H]1C1CC(c3ccccc31)N2C(=O)OCc1ccccc1` (some centres not stated): 19.9% (inactive).

As for `COc1cc(OC)cc(-c2nnc(SCC(=O)Nc3ccc(C(=O)O)cc3)s2)c1`, the max response is -16.4% (inactive).

For the compound `CSc1ncnc2c1ncn2CCCNCC(C)c1ccccc1` (configuration not stated), the max response is -2.55% (inactive).

Turning to `CNc1cc(-c2c(OC)cccc2OC)ncn1`, the max response is 3.83% (inactive). In the case of `C=C(C)C(=O)O[C@H]1C/C(C)=C\C(=O)/C=C(\C)[C@H](O)[C@@H]2OC(=O)C(=C)[C@@H]21`, the max response was -56.7% (active). The same measure for `CCOC(=O)c1ccc2c(c1)nc(C)n2CC`: 0.903% (inactive); for `COc1cccc(NC(=O)CN(C)C(=O)c2cc(Cl)nc3ccccc23)c1`: 0.592% (inactive); for `Cc1ccccc1-c1csc(C(O)c2cccc(Cl)c2)n1` (configuration not stated): 23.5% (inactive). The same measure for `CC1=C(C(=O)N(C(C)C)C(C)C)CC(CC(=O)NCC2CCCCC2)C(=O)N1Cc1ccccc1` (configuration not stated): -7.86% (inactive). For `Cc1c(C(=O)N/N=C/c2ccccc2)[nH]c2c([N+](=O)[O-])cccc12` the value was -0.171% (inactive).

Take `CC(C)C[C@@H](COCc1ccc(Cl)cc1)N1CCN(C(=O)c2ccc(Cl)cc2Cl)CCC1=O`: the max response is 15.2% (inactive). For the compound `O=C(Nc1ccc(S(=O)(=O)N2CCOCC2)cc1)C1CCN(S(=O)(=O)c2ccc(Cl)cc2)CC1`, the max response was 11.3% (inactive). The same measure for `O=C(c1ccc(C(F)(F)F)cc1)N1CCC(=O)N([C@H](COCc2ccccc2)Cc2ccccc2)CC1`: 5.29% (inactive); for `CC(C)[C@H](NC(=O)c1ccccc1F)C(=O)Nc1cccc(S(=O)(=O)N2CCOCC2)c1`: 0.136% (inactive). For `O=C(N/N=C/c1ccco1)c1ccc(C(=O)N/N=C/c2ccco2)o1` the value was -70.9% (active). The same measure for `Cc1cc2nc(-c3ccc(Cl)cc3)c(Cc3cccc(F)c3)n2c(C)c1Br`: -6.22% (inactive).

Regarding `CCOc1ccc2[nH]c(=S)sc2c1`, the max response is -59.6% (active). For `CC(C)(C)S(=O)N1Cc2cc(C(=O)NCCCN3CCOCC3)nc(-c3cccc(-c4cc5ccccc5o4)c3)c2[C@H]1CCO` (some centres not stated) the value was 0.439% (inactive). With `O=C(COc1ccccc1)Nc1ccc(C(=O)N2CCCC2)cc1`, the max response is 6.33% (inactive).
